From PubChem BioAssay AID1159580 (chemical genetic matrix, 2015)
The whole screen tested about 5,500 compounds, of which about 2,000 (36%) were called active. Inconclusive results (about 18%) are left out. Cut-off read from the data, not from the text of the source: active = normalized growth mostly below about 0.91 (no sharp cut-off); inconclusive = no clear call, values can overlap the other calls; inactive = mostly above about 0.92. This is one part of the list.

Assay: chemical genetic growth profiling, strain panel (AID 1159580);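 note: tested at 20 µM; growth read once vehicle control cultures reached saturation at 30 °C; 1 = growth at the plate median or of vehicle wells; lower values mean less growth of the strain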
Settings: S. cerevisiae deletion strains, growth OD

Measured: normalized growth

CC(C)(C=O)Cc1cc(C(C)(C)C)c(O)c(C(C)(C)C)c1
inactive: locus YAL013W, strain DEP1, stronger effect = lower value 1.02 | locus YAL040C, strain CLN3, stronger effect = lower value 0.968 | locus YER002W, strain NOP16, stronger effect = lower value 0.98 | locus YGR078C, strain PAC10, stronger effect = lower value 1 | locus YMR307W, strain GAS1, stronger effect = lower value 1.02 | locus YNL128W, strain TEP1, stronger effect = lower value 1.02 | locus YNL175C, strain NOP13, stronger effect = lower value 1.02 | locus YNL197C, strain WHI3, stronger effect = lower value 0.989 | locus YNL224C, strain SQS1, stronger effect = lower value 1 | locus YNL322C, strain KRE1, stronger effect = lower value 0.994 | locus YOR083W, strain WHI5 (second series), stronger effect = lower value 1.01 | locus YPL055C, strain LGE1, stronger effect = lower value 1.01
